PubChem BioAssay AID1159580 (chemical genetic matrix, 2015)
Where “and” joins values, the source holds several entries; their conditions need not be identical. Equal values may be shown once. Screen size: about 5,500 compounds; about 2,000 (36%) were called active. Not shown: some 18% with an inconclusive outcome. No stated cut-off is given here; in the data, active means normalized growth mostly below about 0.91 (no sharp cut-off); inconclusive means no clear call, values can overlap the other calls; inactive means mostly above about 0.92. This is one part of the list. Some structures have more than one record in an assay (separate samples or runs), and their calls can disagree.

Experiment: chemical genetic growth profiling, strain panel (AID 1159580);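 further: tested at 20 µM; growth read once vehicle control cultures reached saturation at 30 °C; 1 = growth at the plate median or of vehicle wells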
Conditions: S. cerevisiae deletion strains, growth OD

Measured: normalized growth

CN1CCN(CCCN2c3ccccc3Sc3ccc(Cl)cc32)CC1
0.216 (active) and 1.03 (inactive): locus YAL013W, strain DEP1, stronger effect = lower value
inactive: locus YAL040C, strain CLN3, stronger effect = lower value 0.97 | locus YBR171W, strain sec66, stronger effect = lower value 0.987 | locus YBR229C, strain ROT2, stronger effect = lower value 1 | locus YCL016C, strain dcc1, stronger effect = lower value 0.938 | locus YCL029C, strain bik1, stronger effect = lower value 1.03 | locus YCL061C, strain MRC1 (second series), stronger effect = lower value 0.997 | locus YCL069W, strain vba3, stronger effect = lower value 0.966 | locus YDL005C, strain med2, stronger effect = lower value 1 | locus YDL040C, strain nat1, stronger effect = lower value 0.964 | locus YDL101C, strain DUN1, stronger effect = lower value 0.965 | locus YDL134C, strain PPH21, stronger effect = lower value 0.982 | locus YDL185W, strain tfp1, stronger effect = lower value 0.964 | locus YDR001C, strain nth1, stronger effect = lower value 0.993 | locus YDR101C, strain arx1, stronger effect = lower value 0.929 | locus YDR159W, strain sac3, stronger effect = lower value 0.974 | locus YDR297W, strain sur2, stronger effect = lower value 0.968 | locus YDR334W, strain swr1, stronger effect = lower value 0.94 | locus YDR335W, strain msn5, stronger effect = lower value 0.96 | locus YDR363W, strain ESC2, stronger effect = lower value 0.891 | locus YDR392W, strain spt3, stronger effect = lower value 0.954 | locus YEL037C, strain rad23, stronger effect = lower value 0.963 | locus YEL061C, strain CIN8 (second series), stronger effect = lower value 0.986 | locus YER002W, strain NOP16, stronger effect = lower value 1 | locus YER016W, strain bim1, stronger effect = lower value 0.972 | locus YER110C, stronger effect = lower value 1.02 | locus YER111C, strain swi4, stronger effect = lower value 0.993 | locus YER155C, strain BEM2, stronger effect = lower value 1.04 | locus YGL078C, strain dbp3, stronger effect = lower value 0.966 | locus YGL167C, strain pmr1, stronger effect = lower value 0.947 | locus YGL227W, strain vid30, stronger effect = lower value 0.997 | locus YGL240W, strain doc1, stronger effect = lower value 1.01 | locus YGL248W, strain PDE1, stronger effect = lower value 0.99 | locus YGL253W, strain hxk2, stronger effect = lower value 0.927 | locus YHR013C, strain ard1, stronger effect = lower value 0.872 | locus YHR079C, strain IRE1 (second series), stronger effect = lower value 0.969 | locus YHR079C, strain IRE1, stronger effect = lower value 1 | locus YHR094C, strain hxt1, stronger effect = lower value 1 | locus YHR129C, strain ARP1, stronger effect = lower value 0.932 | locus YIL073C, strain SPO22, stronger effect = lower value 0.854 | locus YIL125W, strain kgd1, stronger effect = lower value 0.958 | locus YIR030C, strain dcg1, stronger effect = lower value 1 | locus YJL092W, strain hpr5, stronger effect = lower value 0.942 | locus YJL115W, strain asf1, stronger effect = lower value 0.99 | locus YJL134W, strain LCB3, stronger effect = lower value 0.991 | locus YJL154C, strain vps35, stronger effect = lower value 0.982 | locus YJL168C, strain set2, stronger effect = lower value 1.01 | locus YJR066W, strain TOR1, stronger effect = lower value 0.968
active: locus YAL021C, strain ccr4, stronger effect = lower value 0.706 | locus YAL026C, strain drs2, stronger effect = lower value 0.0669 | locus YAL030W, strain snc1, stronger effect = lower value 0.922 | locus YBL061C, strain skt5, stronger effect = lower value 0.888 | locus YBR009C, strain hhf1, stronger effect = lower value 0.8 | locus YBR021W, strain FUR4, stronger effect = lower value 0.413 | locus YBR023C, strain chs3, stronger effect = lower value 0.868 | locus YBR231C, strain swc5, stronger effect = lower value 0.663 | locus YCL011C, strain gbp2, stronger effect = lower value 0.772 | locus YCR088W, strain abp1, stronger effect = lower value 0.831 | locus YDL035C, strain GPR1, stronger effect = lower value 0.214 | locus YDL074C, strain BRE1, stronger effect = lower value 0.296 | locus YDL192W, strain arf1, stronger effect = lower value 0.0937 | locus YDR069C, strain doa4, stronger effect = lower value 0.804 | locus YDR137W, strain rgp1, stronger effect = lower value 1.26 [resistant] | locus YDR150W, strain NUM1, stronger effect = lower value 0.563 | locus YDR162C, strain NBP2, stronger effect = lower value 0.0524 | locus YDR195W, strain ref2 1.15 [resistant] | locus YDR318W, strain mcm21, stronger effect = lower value 0.91 | locus YDR388W, stronger effect = lower value 0.805 | locus YDR502C, strain sam2, stronger effect = lower value 0.39 | locus YEL003W, strain gim4, stronger effect = lower value 0.832 | locus YEL061C, strain CIN8, stronger effect = lower value 0.664 | locus YER015W, strain faa2, stronger effect = lower value 0.556 | locus YER155C, strain BEM2 (second series), stronger effect = lower value 0.861 | locus YER167W, strain BCK2, stronger effect = lower value 0.858 | locus YFR010W, strain ubp6, stronger effect = lower value 0.734 | locus YGL086W, strain mad1, stronger effect = lower value 0.61 | locus YGL173C, strain kem1, stronger effect = lower value 0.874 | locus YGR078C, strain PAC10, stronger effect = lower value 0.594 | locus YGR135W, strain pre9, stronger effect = lower value 0.544 | locus YGR252W, strain gcn5, stronger effect = lower value 0.309 | locus YHR027C, strain rpn1, stronger effect = lower value 0.594 | locus YHR142W, strain chs7, stronger effect = lower value 0.854 | locus YHR200W, strain rpn10, stronger effect = lower value 0.869 | locus YIL066C, strain RNR3, stronger effect = lower value 0.793 | locus YJL095W, strain BCK1 (second series), stronger effect = lower value 0.919 | locus YJL129C, strain trk1, stronger effect = lower value 0.83 | locus YJL164C, strain tpk1, stronger effect = lower value 0.878 | locus YJL166W, strain qcr8, stronger effect = lower value 0.809 | locus YJL187C, strain SWE1 (second series), stronger effect = lower value 0.85 | locus YJR043C, strain POL32, stronger effect = lower value 0.247 | locus YJR075W, strain HOC1, stronger effect = lower value 0.131
0.494 (active) and 1.04 (inactive): locus YJL095W, strain BCK1, stronger effect = lower value
0.065 (active) and 1.02 (inactive): locus YGR229C, strain SMI1, stronger effect = lower value
0.465 (active) and 1.02 (inactive): locus YHR030C, strain SLT2, stronger effect = lower value
